Measurements taken from PubChem BioAssay (NCATS).
Values joined by “and” are separate entries in the source; they are usually repeats but may differ in a detail not shown here. Equal entries are not always repeated. Inconclusive results are not listed. Entries that show only a call come without a potency. Unmarked numbers belong to inactive results. Active and inactive are the calls of the source. The call rests on the fitted dose curve; in most records, active means well fitted curve in the direction sought with a large enough effect; inconclusive means small, poorly fitted or top-dose-only effect, or another doubt; inactive means no such curve, though single readings can be large; an effect the other way counts as inactive or inconclusive.

Columns and labels:
[1] = molecular target: Cellular tumor antigen p53 (Homo sapiens) (UniProt P04637); experiment: Primary qHTS for small molecule compounds that upregulate eGFP-tagged delta133p53alpha (in N-terminal) cells. (AID 2060322); conditions: NCI-H358 eGFP-delta133p53alpha fluorescence, 24 h; activation: active compounds read high; further: nearly all actives have a fitted effect of over 75% in size; further: potency means the concentration at half of the fitted maximal effect;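 on activation: cells pre-induced with doxycycline then dosed without doxycycline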
Cellular tumor antigen p53 (Homo sapiens), sequence (P04637 whole entry, looked up): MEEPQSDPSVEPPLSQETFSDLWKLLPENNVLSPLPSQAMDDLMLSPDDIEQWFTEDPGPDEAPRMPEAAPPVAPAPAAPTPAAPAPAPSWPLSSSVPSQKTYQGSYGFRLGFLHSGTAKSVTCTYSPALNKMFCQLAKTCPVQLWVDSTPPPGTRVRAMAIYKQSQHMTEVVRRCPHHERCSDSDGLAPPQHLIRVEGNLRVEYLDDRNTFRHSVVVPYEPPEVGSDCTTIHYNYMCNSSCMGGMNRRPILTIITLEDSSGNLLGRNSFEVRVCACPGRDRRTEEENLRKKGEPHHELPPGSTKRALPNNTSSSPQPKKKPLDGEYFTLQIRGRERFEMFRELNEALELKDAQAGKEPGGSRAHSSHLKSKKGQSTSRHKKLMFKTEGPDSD
Summary of the method: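 NCI-H358 cells pre-induced 24 h with 10 ng/ml doxycycline for eGFP-delta133p53alpha, plated dox-free and exposed 24 h at 37C to titrated compounds. Fixed, Hoechst-stained; gated GFP peak intensity by laser scanning cytometry, normalized to DMSO (0%) and 57.5 uM 5-azacytidine (100%).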

[2] = molecular target: Aldehyde dehydrogenase, mitochondrial (Homo sapiens) (UniProt P05091); experiment: qHTS for Inhibitors of the Aldehyde Dehydrogenase Family (ALDH2) Primary screen (AID 2061308); conditions: ALDH2 enzyme inhibition qHTS, 1536-well; series mostly up to 56 µM; further: nearly all actives have a fitted effect of over 55% in size
[3] = molecular target: Retinaldehyde dehydrogenase 3 (Homo sapiens) (UniProt P47895); experiment: qHTS for Inhibitors of the Aldehyde Dehydrogenase Family (ALDH1A3) Primary screen (AID 2061315); conditions: ALDH inhibition qHTS; series mostly up to 56 µM

SMILES	activation [1]	Potency [2]	Potency [3]	activity change, negative = inhibition [2]	activity change, negative = inhibition [3]	Potency [1]
COC1=CC(=O)CC(C)C12Oc1cc(OC)cc(O)c1C2=O (centres undefined)	16.8%	inactive	inactive	–	–	–
C=C1[C@@H]2CC[C@@]3(C)[C@H](c4ccoc4)OC(=O)C[C@]13O[C@H]1CC(=O)C(C)(C)[C@H](CC(=O)OC)[C@]12C	-26.7%	inactive	inactive	–	–	–
COc1cc(C)c(C(=O)O[C@H]2[C@@H](OC(C)=O)[C@H](n3ccc(=O)[nH]c3=O)O[C@@H]2CO)c(OC)c1	-10.7%	inactive	inactive	–	–	–
C[C@@H]1O[C@@H](O[C@H]2[C@H](OC(=O)[C@]34CCC(C)(C)C[C@H]3C3=CCC5[C@@]6(C)C[C@H](O)[C@H](O[C@@H]7O[C@H](CO[C@@H]8OC[C@H](O)[C@H](O)[C@H]8O)[C@@H](O)[C@H](O)[C@H]7O)C(C)(C)C6CC[C@@]5(C)[C@]3(C)C[C@H]4O)OC[C@@H](O)[C@@H]2O)[C@H](O)[C@H](O[C@@H]2OC[C@](O)(CO)[C@H]2O)[C@H]1O[C@@H]1OC[C@H](O)[C@H](O[C@@H]2OC[C@@H](O)[C@H](O)[C@H]2O)[C@H]1O (some centres undefined)	8.93%	–	–	-4.16% [at 11.2 µM]	0.994% [at 11.2 µM]	–
O=C(Nc1ccc(-c2ccncc2)cc1)N[C@H](CO)c1ccccc1	-25.9%	inactive	inactive	–	–	–
CC(=O)NC(CCC(=O)O)C(=O)NCCc1ccc(O)cc1 (centres undefined)	-14.5%	inactive	inactive	–	–	–
CC(C)=C[C@@H]1[C@H](CO[C@@H]2O[C@H](CO)[C@@H](O)[C@H](O)[C@H]2O)C1(C)C	-9.82%	inactive	inactive	–	–	–
Nc1c(S(=O)(=O)c2ccccc2)c2nc3ccccc3nc2n1-c1ccc(F)cc1	-10.3%	inactive	inactive	–	–	–
CC1(C)CCCC2(C)C1C(O)C=C(CO)C2(O)CO (centres undefined)	-13.7%	inactive	inactive	–	–	–
NC(=O)c1csc(C2OC(CO)C(O)C2O)n1 (centres undefined)	-7%	inactive	inactive	–	–	–
Cc1ccc(C)c(S(=O)(=O)n2cnc3ccccc32)c1	1%	inactive	inactive	–	–	–
C=C(C(=O)OC)C1C(O)CC2(C)C(O)CCC(=O)C2C1O (centres undefined)	-15.3%	inactive	inactive	–	–	–
CC(=O)OC[C@]12[C@H](OC(C)=O)C(=O)[C@@H]3[C@@H](O)[C@@]14O[C@@]3(C)COC(=O)c1cccnc1[C@@H](C)[C@H](C)C(=O)O[C@@H]([C@H](O)[C@@H]2OC(C)=O)[C@]4(C)O	-8.04%	inactive	inactive	–	–	–
C=C(C)[C@@H]1CC[C@]2(CO)CC[C@]3(C)[C@H](CC[C@@H]4[C@@]5(C)CC[C@H](O)C(C)(C)[C@@H]5CC[C@]43C)[C@@H]12	–	inactive	inactive	–	–	10.4 µM (active)
CC(C)[C@H]1CCC(CO)=C[C@@H]1/C=C(\CO)C(=O)O	-15.3%	inactive	inactive	–	–	–
C/C=C(\C)C(=O)OC1CC2C(CC=C3CC(OC4CC(OC)C(OC5CC(OC)C(OC6CC(OC)C(OC7CC(OC)C(OC8CC(OC)C(OC9OC(CO)C(O)C(O)C9O)C(C)O8)C(C)O7)C(C)O6)C(C)O5)C(C)O4)CCC32C)C2(O)CCC(C(C)=O)C12C (centres undefined)	-13%	–	–	14.2% [at 11.2 µM]	17.2% [at 11.2 µM]	–
CC1OC(OC2C(OC(=O)[C@]34CCC(C)(C)C[C@H]3C3=CCC5[C@@]6(C)CC[C@H](OC7OC(C(=O)O)C(O)C(O)C7O)C(C)(C)C6CC[C@@]5(C)[C@]3(C)CC4O)OC(CO)C2O)C(O)C(O)C1OC1OCC(O)C(O)C1O (some centres undefined)	-3.82%	inactive	inactive	–	–	–
CC(=O)NC(Cc1ccccc1)C(=O)O (centres undefined)	1.67% and 0%	inactive	inactive	–	–	–
CC1CC(=O)C2=C(O1)OC1(C)CCC3C(C)(C)C=CC(=O)C3(C)C1C2 (centres undefined)	-29.5%	inactive	inactive	–	–	–

SMILES	activation [1]	Potency [2]	Potency [3]	activity change, negative = inhibition [2]	activity change, negative = inhibition [3]	Potency [1]
Cc1cc(O)c(C(C)C)cc1O[C@@H]1O[C@H](CO)[C@@H](O)[C@H](O)[C@H]1O	-17.6%	inactive	inactive	–	–	–
C=C1C(=O)O[C@H]2C3=C(C)CCC[C@]3(C)C(=O)C[C@@H]12	–	inactive	inactive	–	–	15.1 µM (active)
CC1=C(COC2OC(CO)C(O)C(O)C2O)C(C(CO)C(=O)O)CC1 (centres undefined)	-6.87%	inactive	inactive	–	–	–
C[C@H]1[C@H](C)CC[C@]2(C(=O)O[C@@H]3O[C@H](CO)[C@@H](O)[C@H](O)[C@H]3O)CC[C@]3(C(=O)O)C(=CCC4[C@@]5(C)CC[C@H](O[C@@H]6O[C@H](CO)[C@@H](O)[C@H](O)[C@H]6O)C(C)(C)C5CC[C@]43C)[C@H]12 (some centres undefined)	2.68%	inactive	inactive	–	–	–
CC(=O)OC1CC(O)(C(C)C)C2C(OC(=O)c3ccc(O)cc3)C=C(C)C(=O)CC12C (centres undefined)	29.8%	inactive	inactive	–	–	–
C=CC1(C)C=C2C(=O)OC(=O)C3=C(CCCC3(C)C)C2(O)CC1 (centres undefined)	-22.9%	inactive	inactive	–	–	–
CC(O)/C=C/C1(O)C(C)C(O)C(O[C@@H]2O[C@H](CO)[C@@H](O)[C@H](O)[C@H]2O)CC1(C)C (some centres undefined)	-14.3%	inactive	inactive	–	–	–
CC(NC(=O)c1ccccc1N)C(=O)O (centres undefined)	-20.6%	inactive	inactive	–	–	–
CC1(C)CC[C@]2(C(=O)O[C@@H]3O[C@H](CO)[C@@H](O)[C@H](O)[C@H]3O)CC[C@]3(C)C(=CCC4[C@@]5(C)CC[C@H](O[C@@H]6O[C@H](C(=O)O)[C@@H](O)[C@H](O)[C@H]6O)[C@@](C)(CO)C5CC[C@]43C)C2C1 (some centres undefined)	-1.53%	inactive	inactive	–	–	–
COc1c(O)cc2c(c1O)C(=O)O[C@H](C)[C@H]2O	-14.5%	inactive	inactive	–	–	–
CC1(O)CC(O)C2(O)C=COC(O[C@@H]3O[C@H](CO)[C@@H](O)[C@H](O)[C@H]3O)C12 (some centres undefined)	0.893%	inactive	inactive	–	–	–
COC(=O)[C@@H](O)[C@H]1[C@@]2(C)CC3(O)[C@@H](C(=O)[C@H]2O)[C@]24O[C@]25CC(=O)O[C@@H](c2ccoc2)[C@]5(C)CCC4[C@]13C (some centres undefined)	-13%	inactive	inactive	–	–	–
O=C(O)CC1(O)C(=O)Nc2ccccc21 (centres undefined)	1.79%	inactive	inactive	–	–	–
CC1CC(O)C2(C)C(C(=O)O)=CCCC2C1(C)CCc1ccoc1 (centres undefined)	8.93%	inactive	inactive	–	–	–
CC(=O)O[C@@H]1C2=C(O)C(=O)[C@](C)(OC(C)=O)C(=O)C2=CO[C@@]12O[C@@H](C)CC[C@H]2OC(C)=O	-18.3%	inactive	inactive	–	–	–
CCC(C)(OC(C)=O)C(=O)O[C@H]1[C@H](OC(C)=O)[C@]2(CO)[C@H](O)[C@H](O)[C@]3(C)C(=CCC4[C@@]5(C)CC[C@H](O[C@@H]6O[C@H](C(=O)O)[C@@H](O)[C@H](O[C@@H]7OC[C@H](O)[C@H](O[C@@H]8OC[C@H](O)[C@H](O)[C@H]8O)[C@H]7O)[C@H]6O[C@@H]6O[C@H](CO)[C@@H](O)[C@H](O)[C@H]6O)C(C)(C)C5CC[C@]43C)[C@@H]2CC1(C)C (some centres undefined)	–	–	–	-13.5% [at 11.2 µM]	11.4% [at 11.2 µM]	3.2 µM (active)
CCC(C)C(=O)O[C@H]1CCC=C2C=C[C@H](C)[C@H](CC[C@@H](O)C[C@@H](O)CC(=O)O)[C@H]21 (some centres undefined)	-32.8%	inactive	inactive	–	–	–
CC(=O)OC[C@]12[C@H](OC(C)=O)C(=O)[C@@H]3[C@@H](OC(C)=O)[C@@]14O[C@@]3(C)COC(=O)c1cccnc1[C@@H](C)[C@H](C)C(=O)O[C@@H]([C@H](OC(C)=O)[C@@H]2OC(C)=O)[C@]4(C)O	-13.7%	inactive	inactive	–	–	–
CC(O)CCc1ccc(O[C@@H]2O[C@H](CO)[C@@H](O)[C@H](O)[C@H]2O)cc1 (some centres undefined)	-10.7%	inactive	inactive	–	–	–
